Source: PubChem (National Center for Advancing Translational Sciences (NCATS))
Pf Dd2 inh: inhibitors of Plasmodium falciparum Dd2 growth | Potency, µM (top dose mostly 28.9 µM), for inactives: top-dose activity, negative = inhibition, usual class: inhibitors | AID 1347417 | P. falciparum Dd2 growth, SYBR Green, 72 h | 120,000 compounds, 4.3% hits; active = well fitted inhibition curve with a large enough effect;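 also: plate controls were DMSO vehicle for no effect and reference drug for full effect; nearly all actives have a fitted effect of over 65% in size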
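Readout: SYBR Green fluorescence, 485 nm excitation, 535 nm emission, after ~16 h lysis at 37C. Before that, Dd2-infected red cells (2.5% hematocrit) grew 72 h with compound, 29 uM top final concentration.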
* hit, by the source's call; i = inactive; [ ] = dose if it differs, or a comment. Shown is part of a subset that was picked to be rich in hits. Potency is read from the fitted curve at half-maximal effect.

SMILES	Pf Dd2 inh
CCc1ccc(CSc2nc(-c3ccccc3OC)nc3c2Cc2c(CO)cnc(C)c2O3)cc1	3.2µM*
COc1cccc(CN2CCCC(c3ccc(C(=O)O)cc3)C2)c1OC (stereo not drawn)	-2%
CC(C)(C)c1ccc(-c2cc(C[C@H]3CNCC[C@H]3CC(=O)NCCN3CCOCC3)no2)cc1	10µM*
CCOc1cccc(CNC(=O)c2cc3c(=O)[nH]c(C)cn3n2)c1	i
CC(C)=CCn1c(-c2ccccc2Cl)cn2cc(C(=O)NCCCO)nc2c1=O	7.9µM*
COCC(=O)NC[C@H]1OC[C@@H](NCc2ccccc2F)[C@@H]1O	1%[44.1 µM]
COCC(=O)N(C1CCOCC1)C1CCN(C(=O)Cc2cccc(OC)c2)CC1	14%
O=C(C1CC1)N1CCCC(c2nc(C3CCOCC3)no2)C1 (stereo not drawn)	15%
COc1ccccc1-c1nnc2n1C(C(=O)N1CCOCC1)CC2 (stereo not drawn)	11%
CNC(=O)C1CCC(Cn2c(=O)c3sccc3n(CC(=O)N3CCC(C)CC3)c2=O)CC1 (stereo not drawn)	8%
CCC(=O)N1CCc2cc(Br)cc(S(=O)(=O)N3CCN(c4cc(C)ccc4C)CC3)c21	5%
COc1ccc(CNC(=O)c2ccc3c(c2)N(Cc2cccc(Cl)c2)C(=O)c2ccccc2S3)c(OC)c1	11µM*
COc1ccccc1Nc1ncc2c(n1)CN([S+](=O)([O-])c1ccccc1)CCN2	9%[44.1 µM]
COc1ccccc1OCC(=O)NCC(c1ccc(Cl)cc1)N1CCOCC1 (stereo not drawn)	-20%
CN(C)C(=O)c1nc(-c2cccc(F)c2)c2cnccn12	i
COc1ccc(Cl)cc1NC(=O)c1c(NCc2sccc2C)sc2c1CCCC2	13µM*
Cc1ccc(-n2nc3n(c2=O)CCN(C(=O)Cc2cccc(Cl)c2)C3)cc1	-12%
CCc1nc2c(c(-c3ccc(Cl)cc3)n1)CCN(C(=O)c1ccccc1OC)CC2	i
COCCN1C(=O)[C@H]2CN(Cc3ccc(OC)cc3OC)C[C@H]2C1=O	i
Cc1cccc(NC(=O)CSc2ccc(-c3sc(-c4ccccc4)nc3C)nn2)c1C	i
CCCCn1cc(S(=O)(=O)c2ccc(OC)cc2)c(=O)c2cc(F)c(N3CCOCC3)cc21	11µM*
COc1cccc(CNC(=O)c2ccc3oc(=O)n(Cc4ccccc4)c3c2)c1	9%
COc1ccc(C(=O)N[C@@H]2CN(C(=O)Nc3ccc(OC(F)(F)F)cc3)CCC[C@H]2O)cc1	5µM*
COc1ccccc1NC(=O)Cn1c(=O)n(Cc2ccccc2)c(=O)c2c3c(sc21)CN(C(C)=O)CC3	-10%
COc1ccc(S(=O)(=O)N2CC(F)(F)C[C@H]2c2nc(C)no2)cc1	-7%
SMILES	Pf Dd2 inh
Cc1cnc(C(=O)N2CCC3(CC2)CC(N2CCN(c4ccccn4)CC2)CCO3)cn1 (stereo not drawn)	-3%
Cn1ccnc1-c1ccc(N2CCC(C(O)Cc3ccccc3)CC2)nn1 (stereo not drawn)	-19%
CC(C)(C)OC(=O)N1CCC(c2c(C(=O)N3CCCCC3)cnn2-c2ccc(F)cc2)CC1	3%
CCC(CC)C(=O)N1CC(C(=O)NCCc2ccncc2)C2(CCOCC2)C1 (stereo not drawn)	24%
Cc1nnc([C@@H]2CC(F)(F)CN2S(=O)(=O)c2cccc(F)c2)o1	35%
COc1ccc(-c2nc(C3CC(=O)N(c4ccc(F)cc4)C3)no2)cc1F (stereo not drawn)	53%
Cn1cc(-c2ccc(O)c(F)c2)c2nc(CN3CCOCC3)cn2c1=O	-16%[44.1 µM]
O=C1Nc2ccc(-c3ccccc3F)cc2C(=O)N2CCN(C(=O)c3cccnc3)C[C@H]12	-18%[44.1 µM]
CCOC(=O)C1=C(CN2CCN(c3cccc(Cl)c3)CC2)NC(=O)NC1c1ccc(Cl)cc1 (stereo not drawn)	i
N#C/C(=C/c1cn(Cc2ccccc2Cl)c2ccccc12)C(=O)Nc1cccc(Cl)c1	i
Cc1ccc(-n2c(C3CCN(C(=O)Cc4c(F)cccc4Cl)CC3)n[nH]c2=O)cc1	-15%
Cn1cc(CN2CCN3C(=O)N(C4CCCCC4)C[C@H]3C2)cn1	i
COc1ccccc1-c1nc(C2CC(=O)N(c3ccc(F)c(Cl)c3)C2)no1 (stereo not drawn)	120%
COc1ccc(C(=O)NC2CCN(c3cc(-c4ccc(Cl)cc4)[nH]n3)C2)cc1 (stereo not drawn)	8.9µM*
O=S(=O)(Nc1ccc(Br)cc1F)c1ccc2nc(-c3ccccc3)[nH]c2c1	3%
Cc1noc(-c2cn(C3CCN(C(=O)c4cc(F)ccc4F)C3)nn2)n1 (stereo not drawn)	-6%
COc1cccc(C(=O)Nc2cc(-c3ccccc3)no2)c1	-1%
COCCC(=O)N1CCC2(CC1)NCCc1c2[nH]c2ccccc12	-19%
O=C1c2[nH]nc(-c3ccccc3O)c2C(c2ccc(F)cc2)N1CCO (stereo not drawn)	-9%
COCCN1CC2(CCCN(C(=O)c3cc(-c4ccsc4)n[nH]3)C2)CCC1=O (stereo not drawn)	-18%
COc1ccc(Cl)cc1NC(=O)CSC1=Nc2ccccc2C2=NC(CCC(=O)NCc3ccc(F)cc3)C(=O)N12 (stereo not drawn)	-23%
CN1C(=O)c2ccccc2Sc2ccc(NC(=O)N3CCN(c4ccccc4F)CC3)cc21	13µM*
COc1ccc(CCc2nc3nccc(-c4ccncc4)n3n2)cc1OC	-11%
Cc1cc2c(n1-c1ccc(C(=O)NCC(C)c3ccccc3)cc1)CCCC2 (stereo not drawn)	10µM*
CCCC(=O)NCC(c1ccc2c(c1)OCO2)N1CCN(c2ccccc2)CC1 (stereo not drawn)	0%
SMILES	Pf Dd2 inh
Cc1ccc(Cl)cc1NC(=O)c1cnn2c(C(F)F)cc(-c3ccccc3)nc12	14%
COc1ccc(-c2nc(C3CC(=O)N(c4ccc(F)c(Cl)c4)C3)no2)cc1 (stereo not drawn)	32%
Cc1cc(C(=O)N(C)CC2CCCN(CCc3ccccc3F)C2)n[nH]1 (stereo not drawn)	-28%
CCOc1ccc(NC(=O)CSc2cn(CCNC(=O)c3ccccc3F)c3ccccc23)cc1	-18%
CC(C)n1cc(CN2CCc3n[nH]c(=O)n3CC2)cn1	2%
CNC(=O)[C@@H]1C[C@H](Oc2ccccc2)CN1C(=O)c1cccnc1	-18%
O=C(Cn1cccc1-c1nc(-c2ccc3c(c2)OCO3)no1)NCc1ccc(Cl)cc1	5%
CCCCN(CCCC)C1=C(C(=O)c2ccccc2)N(CC)S(=O)(=O)c2ccccc21	-9%
CC(C)N1C[C@H](O)C[C@H]1c1nnc2n1CCN(C(=O)C1CCC1)CC2	-9%
COC[C@H]1CCCN1Cc1nc(C2(O)CCN(C)CC2)cs1	-18%[44.1 µM]
COc1ccc(Cn2c(=O)c3oc4ccccc4c3n(Cc3cccc(F)c3)c2=O)cc1	-17%
O=C1NC(=NC2CCCC2)C2(CCCN([S+](=O)([O-])c3cccc(C(F)(F)F)c3)C2)N1c1cccnc1 (stereo not drawn)	-29%
CN(C)C[C@@H]1CN(c2ccncn2)C[C@H]1NC(=O)COc1ccc(Cl)cc1	7.9µM*
CCCc1ccc(S(=O)(=O)N2CCC(c3nnc(-c4cccc(C)c4)o3)CC2)cc1	11µM*
CCCN1CCCC2(Cc3ccccc3CN(C(=O)C3CCN(C)CC3)C2)C1 (stereo not drawn)	-18%
CCOC(=O)c1c(C)oc2nc(C)nc(NC(C)c3ccccc3)c12 (stereo not drawn)	10µM*
O=C(c1ccccc1Cl)N1CCC(N2CCCNC2=O)CC1	10%[44.1 µM]
O=C(NCc1cccnc1)[C@@H]1C[C@@H](c2ccc(F)cc2)N(CCOc2ccccc2)C1	8.9µM*
Cc1cc(C)c2[nH]c(C(=O)NCc3ccc(C(=O)N(C)C)o3)c(C)c2c1	-23%
Cc1cc(C)c(S(=O)(=O)NCCn2c(C)cnc2C2CCC2)cc1C	3.5µM*
CN(CCN1CCOCC1)C(=O)c1cc(COc2cccc(F)c2)[nH]n1	-20%
